Results: PubChem BioAssay (NCI)
Several values for one entry are separate records, joined by “and”; a condition that tells them apart may be missing. Identical values can stand only once. The panel holds about 79,000 compounds, 15% with a hit somewhere; the sample as a whole holds those more often. Activity calls are given as the source filed them. No stated cut-off is given here; in the data, active means growth inhibition above about 70%; inactive means the rest.

Assays:
[1] = NCI Yeast Anticancer Drug Screen. Data for the rad52 strain (AID 147);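 further: 0% = growth of vehicle-treated control cultures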; settings: S. cerevisiae rad52 mutant growth inhibition, stronger effect = higher value
Outline: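 Yeast strain carrying a DNA damage repair alteration was exposed to test compounds. Growth inhibition was measured relative to vehicle-treated controls.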

[2] = NCI Yeast Anticancer Drug Screen. Data for the wt1 strain (AID 149);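 further: 0% = growth of vehicle-treated wt1 cultures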; settings: S. cerevisiae wt1 strain (SPY 50644) growth inhibition, stronger effect = higher value
Outline: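 wt1 strain grown with compound or vehicle; inhibition taken from the growth difference.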

[3] = NCI Yeast Anticancer Drug Screen. Data for the rad50EPP+ strain (AID 151);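 further: 0% = growth of vehicle-treated control cultures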; settings: S. cerevisiae rad50 mutant strain, stronger effect = higher value
Outline: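 Yeast strain carrying rad50 alteration (rad50EPP+) exposed to compounds; growth inhibition measured relative to vehicle-treated controls.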

[4] = NCI Yeast Anticancer Drug Screen. Data for the mgt1 strain (AID 153); settings: S. cerevisiae mgt1 mutant growth inhibition, stronger effect = higher value
Outline: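 Yeast mgt1 strain (DNA repair/cell-cycle alteration panel) exposed to compounds; growth inhibition measured relative to vehicle-treated controls.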

[5] = NCI Yeast Anticancer Drug Screen. Data for the rad50 strain (AID 155);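 further: 0% = growth of vehicle-only cultures of the same strain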; settings: S. cerevisiae rad50 strain growth inhibition, stronger effect = higher value
Outline: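 DNA repair mutant yeast, compound exposure, growth read-out; inhibition is taken relative to vehicle.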

[6] = NCI Yeast Anticancer Drug Screen. Data for the mec2-1 strain (AID 157); settings: S. cerevisiae mec2-1 strain, stronger effect = higher value
Outline: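 mec2-1 yeast strain, carrying an alteration in DNA damage repair or cell cycle control, was exposed to compounds; growth inhibition was measured relative to vehicle-treated controls.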

[7] = NCI Yeast Anticancer Drug Screen. Data for the rad14 strain (AID 159);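 further: 0% = growth of vehicle-treated control cultures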; settings: S. cerevisiae rad14 strain growth inhibition, stronger effect = higher value
Outline: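 DNA repair-defective yeast, compound-exposed; % growth inhibition derived by comparison with vehicle-treated controls.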

[8] = NCI Yeast Anticancer Drug Screen. Data for the sgs1 mgt1 strain (AID 161);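 further: 0% = growth of cultures given vehicle only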; settings: S. cerevisiae sgs1 mgt1 strain, stronger effect = higher value
Outline: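 Percent growth inhibition was derived by comparing compound-exposed mutant yeast with vehicle-exposed cultures. The strain carries alterations in DNA damage repair.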

[9] = NCI Yeast Anticancer Drug Screen. Data for the CLN2oe strain (AID 163);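 further: 0% = growth of vehicle-only control cultures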; settings: S. cerevisiae CLN2oe strain, stronger effect = higher value
Outline: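 Yeast cells carrying a defined cell-cycle control alteration were exposed to test compounds. Growth inhibition was scored against vehicle-treated control cultures.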

[10] = NCI Yeast Anticancer Drug Screen. Data for the cln2 rad14 strain (AID 165);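 further: 0% = growth equal to vehicle treated cultures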; settings: S. cerevisiae cln2 rad14 strain, stronger effect = higher value
Outline: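 Yeast carrying cln2 and rad14 alterations (cell cycle control and DNA damage repair) were exposed to compounds. Growth inhibition was measured against vehicle-treated controls.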

[11] = NCI Yeast Anticancer Drug Screen. Data for the bub3 strain (AID 167); settings: S. cerevisiae bub3 mutant strain, stronger effect = higher value
Outline: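 In this screen, a yeast mutant lacking normal mitotic checkpoint function is challenged with compound. Relative growth versus vehicle gives the inhibition value.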

[12] = NCI Yeast Anticancer Drug Screen. Data for the wt2 strain (AID 169);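 further: 0% = growth of vehicle-treated yeast cultures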; settings: S. cerevisiae wt2 strain growth inhibition, stronger effect = higher value
Outline: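 Yeast cells were exposed to test compounds, and growth inhibition was measured relative to vehicle-treated controls.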

[13] = NCI Yeast Anticancer Drug Screen. Data for the mlh1 strain (AID 171);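 further: 0% = growth of vehicle-treated control cultures of the same strain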; settings: S. cerevisiae mlh1 strain growth inhibition, stronger effect = higher value
Outline: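 Yeast carrying a defined genetic alteration in DNA damage repair or cell cycle control were exposed to test compounds. Growth inhibition was measured relative to vehicle-treated controls.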

[14] = NCI Yeast Anticancer Drug Screen. Data for the sgs1 strain (AID 173);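 further: 0% = growth of vehicle-only control cultures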; settings: S. cerevisiae sgs1 mutant, stronger effect = higher value
Outline: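 Yeast mutant strains carrying defined defects in DNA damage repair or cell cycle control were exposed to test compounds. Growth inhibition was scored against vehicle-treated controls.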

[15] = NCI Yeast Anticancer Drug Screen. Data for the mlh1 rad18 strain (AID 175); settings: S. cerevisiae mlh1 rad18 strain growth inhibition, stronger effect = higher value
Outline: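 Growth inhibition of the yeast strain was measured after compound exposure and expressed relative to vehicle-treated controls. The strain carries defined defects in DNA damage repair.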

[16] = NCI Yeast Anticancer Drug Screen. Data for the rad18 strain (AID 177); settings: S. cerevisiae rad18 mutant growth inhibition, stronger effect = higher value
Outline: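 Yeast carrying a defined DNA damage repair alteration were exposed to compounds. Growth inhibition was expressed relative to vehicle-treated controls.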

[17] = at 5.0 µM (retest, dose inferred, filed as 0.5)
[18] = at 50.0 µM (retest, dose inferred, filed as 5.0)

Measured: growth inhibition

CCc1nc2ccc(NCCN(C)C)c3c(=O)c4ccccc4n1c23
inactive: [1]; at 1.2 µM 12% | [1]; at 3.7 µM 39% | [1]; at 11.0 µM 60% | [2]; at 1.2 µM 25% | [2]; at 3.7 µM 29% | [2]; at 11.0 µM 31% | [2]; at 33.0 µM 22% | [2]; at 100.0 µM 22% | [3]; at 1.2 µM 14% | [3]; at 3.7 µM 26% | [3]; at 11.0 µM 39% | [3]; at 33.0 µM 57% | [4]; at 1.2 µM 37% | [4]; at 3.7 µM 38% | [4]; at 11.0 µM 29% | [4]; at 33.0 µM 23% | [4]; at 100.0 µM 40% | [5]; at 1.2 µM 46% | [5]; at 3.7 µM 49% | [5]; [17] 38% | [5]; at 50.0 µM 29.1% | [6]; at 1.2 µM 25% | [6]; at 3.7 µM 26% | [6]; [17] 4% | [6]; at 11.0 µM 11% | [6]; at 33.0 µM 24% | [6]; [18] 40% | [6]; at 50.0 µM 20.1% | [6]; at 100.0 µM 16% | [7]; at 1.2 µM 31% | [7]; at 3.7 µM 33% | [7]; at 11.0 µM 35% | [7]; at 33.0 µM 37% | [7]; at 100.0 µM 58% | [8]; [17] 3% | [8]; [18] 28% | [8]; at 50.0 µM 19.6% | [9]; at 1.2 µM 18% | [9]; at 3.7 µM 13% | [9]; at 11.0 µM 17% | [9]; at 33.0 µM 33% | [9]; at 100.0 µM 46% | [10]; [17] 14% | [10]; [18] 26% | [10]; at 50.0 µM 21.8% | [11]; at 1.2 µM 9% | [11]; at 3.7 µM 11% | [11]; [17] 4% | [11]; at 11.0 µM 5% | [11]; at 33.0 µM 3% | [11]; [18] 32% | [11]; at 50.0 µM -4.2% | [11]; at 100.0 µM 26% | [12]; at 1.2 µM -39% | [12]; at 3.7 µM -34% | [12]; at 11.0 µM -29% | [12]; at 33.0 µM -31% | [12]; at 100.0 µM 5% | [13]; at 1.2 µM 37% | [13]; at 3.7 µM 38% | [13]; at 11.0 µM 29% | [13]; at 33.0 µM 23% | [13]; at 100.0 µM 40% | [14]; at 1.2 µM 18% | [14]; at 3.7 µM 15% | [14]; at 11.0 µM 28% | [14]; at 33.0 µM 22% | [14]; at 100.0 µM 54% | [15]; [17] 14% | [15]; [18] 53% | [16]; at 1.2 µM 30% | [16]; at 3.7 µM 42% | [16]; at 11.0 µM 44% | [16]; at 33.0 µM 63%
active: [1]; at 33.0 µM 81% | [1]; at 100.0 µM 85% | [3]; at 100.0 µM 71% | [5]; at 11.0 µM 74% | [5]; at 33.0 µM 89% | [5]; [18] 86% | [5]; at 100.0 µM 91% | [15]; at 50.0 µM 83.8% | [16]; at 100.0 µM 80%

CN(C)CCOC1(Cc2ccc(Cl)cc2Cl)CCC(C(C)(C)C)CC1 (stereo not drawn)
active: [1]; at 11.0 µM 99% and 98% | [1]; at 33.0 µM 99% | [1]; at 100.0 µM 99% and 97% | [2]; at 11.0 µM 98% and 86% | [2]; at 33.0 µM 99% | [2]; at 100.0 µM 100% and 99% | [3]; at 11.0 µM 91% and 94% | [3]; at 33.0 µM 98% and 92% | [3]; at 100.0 µM 99% | [4]; at 11.0 µM 99% | [4]; at 33.0 µM 100% and 99% | [4]; at 100.0 µM 100% and 99% | [5]; at 11.0 µM 99% | [5]; at 33.0 µM 99% | [5]; [18] 100% | [5]; at 50.0 µM 98.8% and 99.2% | [5]; at 100.0 µM 99% | [6]; at 11.0 µM 99% | [6]; at 33.0 µM 100% and 99% | [6]; [18] 100% | [6]; at 50.0 µM 99.5% | [6]; at 100.0 µM 100% and 99% | [7]; at 11.0 µM 99% | [7]; at 33.0 µM 99% | [7]; at 100.0 µM 100% and 99% | [8]; [18] 100% | [8]; at 50.0 µM 99.5% and 99.7% | [9]; at 11.0 µM 99% and 81% | [9]; at 33.0 µM 98% | [9]; at 100.0 µM 97% and 99% | [10]; [18] 100% | [10]; at 50.0 µM 99.1% and 97.9% | [11]; at 11.0 µM 99% and 98% | [11]; at 33.0 µM 99% and 98% | [11]; [18] 100% | [11]; at 50.0 µM 99.2% and 95.8% | [11]; at 100.0 µM 99% | [12]; at 11.0 µM 99% | [12]; at 33.0 µM 100% and 99% | [12]; at 100.0 µM 100% | [13]; at 11.0 µM 99% | [13]; at 33.0 µM 100% and 99% | [13]; at 100.0 µM 100% and 99% | [14]; at 11.0 µM 99% | [14]; at 33.0 µM 100% and 99% | [14]; at 100.0 µM 100% and 99% | [16]; at 11.0 µM 99% and 98% | [16]; at 33.0 µM 99% | [16]; at 100.0 µM 99%
inactive: [1]; at 1.2 µM 1% and -3% | [1]; at 3.7 µM 1% and 0% | [2]; at 1.2 µM 0% and -4% | [2]; at 3.7 µM -4% and -6% | [3]; at 1.2 µM -9% and -10% | [3]; at 3.7 µM -50% and -53% | [4]; at 1.2 µM 0% and -3% | [4]; at 3.7 µM 14% and 19% | [5]; at 1.2 µM 1% and -4% | [5]; at 3.7 µM 3% | [5]; [17] 48% and 22% | [6]; at 1.2 µM -5% and -2% | [6]; at 3.7 µM -4% and 5% | [6]; [17] 49% and 21% | [7]; at 1.2 µM -3% and -1% | [7]; at 3.7 µM 11% and 18% | [8]; [17] 64% and 58% | [9]; at 1.2 µM -9% and -8% | [9]; at 3.7 µM -8% | [10]; [17] 40% and 16% | [11]; at 1.2 µM -8% and -3% | [11]; at 3.7 µM 0% and -2% | [11]; [17] 8% and 15% | [12]; at 1.2 µM -1% and -3% | [12]; at 3.7 µM 3% and 8% | [13]; at 1.2 µM 0% and -1% | [13]; at 3.7 µM 6% and 14% | [14]; at 1.2 µM -1% | [14]; at 3.7 µM 11% and 26% | [16]; at 1.2 µM 0% and -4% | [16]; at 3.7 µM 0% and -2%
